In PubChem BioAssay:
Activity calls are given as the source filed them. Unless noted, the rule behind the calls is not given here.

molecular target: Dihydroorotate dehydrogenase (quinone), mitochondrial (Plasmodium falciparum (isolate 3D7)) (UniProt Q08210); test: inhibition of P. falciparum DHODH – biochemical, C-terminal His tag, absorbance 600 nm, primary screen (AID 1175); conditions: PfDHODH enzyme, DCIP absorbance 600 nm; higher = more signal, called active from +8 up or from −8 down;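 note: recombinant parasite enzyme with a five histidine tag at its C terminus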
Note: test concentration not given here.

Sequence of Dihydroorotate dehydrogenase (quinone), mitochondrial (Plasmodium falciparum (isolate 3D7)) (Q08210 whole entry, looked up): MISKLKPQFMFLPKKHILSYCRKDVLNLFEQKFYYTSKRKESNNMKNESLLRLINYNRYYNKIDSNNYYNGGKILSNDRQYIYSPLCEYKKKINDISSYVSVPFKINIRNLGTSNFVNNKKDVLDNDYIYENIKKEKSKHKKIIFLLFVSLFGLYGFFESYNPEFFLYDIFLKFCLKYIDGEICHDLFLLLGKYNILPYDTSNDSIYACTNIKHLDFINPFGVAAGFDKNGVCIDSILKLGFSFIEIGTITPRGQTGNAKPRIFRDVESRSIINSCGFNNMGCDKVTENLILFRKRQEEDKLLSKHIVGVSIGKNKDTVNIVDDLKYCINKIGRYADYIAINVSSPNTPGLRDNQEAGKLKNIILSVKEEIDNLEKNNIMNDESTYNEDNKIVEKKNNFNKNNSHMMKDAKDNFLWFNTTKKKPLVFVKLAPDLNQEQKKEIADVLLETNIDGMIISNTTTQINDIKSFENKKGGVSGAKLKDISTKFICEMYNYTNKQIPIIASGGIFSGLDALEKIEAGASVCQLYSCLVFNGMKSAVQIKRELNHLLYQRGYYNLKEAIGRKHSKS

Composite z-score, inactive:
CCCC=C(CCC)[C@@H](NC(=O)c1ccc(-c2ccccc2)cc1)c1ccc(C(=O)OC)cc1 0.407
COCC(=C=CC[C@@H](O)c1ccccc1OCCO)CCO -1.59
CC1CC/C=C\[C@H]2OC34C=CCN(C(C)C)C(=O)[C@H]3N(CCCO)C(=O)[C@@H]4C2C(=O)O1 (stereo partly drawn) 0.395
Cn1cccc1C(O)C1C=CC2C(=O)NC(=O)C2N1Nc1ccccn1 (stereo not drawn) 1.21
CCCC[C@H]1OB(O)C[C@H]2C1=C(C)C[C@H]1C(=O)N(C)C(=O)[C@H]12 -0.829
Cc1ccc(S[C@]2(C(=O)NCC(F)(F)F)CC(=O)N(Cc3ccccc3Cl)[C@@H]2c2ccc(CO)cc2I)cc1 -0.148
CC(C)NC(=O)[C@@H]1c2ccccc2C(=O)N(CC23CC4CC(CC(C4)C2)C3)[C@H]1c1ccc(CO)cc1 0.61
CCc1cccc(NC(=O)O[C@H]2[C@H](OC(=O)Nc3ccc4c(c3)OCO4)[C@@H](OC(=O)Nc3ccc4c(c3)OCO4)[C@@H](OC)O[C@@H]2CO)c1 -0.0004
CC(C)OC(=O)C=C1C[C@@H](c2ccc(C#N)cc2)O[C@@H](c2ccc(C#N)cc2)O1 0.382
COC(=O)C1=CCC(c2cccc(Cl)c2)O1 (stereo not drawn) -0.861
CCCC[C@@H](O)C1=C(C)C[C@H]2C(=O)N(Cc3ccccc3)C(=O)[C@H]2[C@H]1CO -2.65

tested on: not listed separately; test: inhibition of PAO1 biofilm formation – strain PAO1, LB-PBS medium, absorbance 600 nm, primary screen (AID 1176); conditions: P. aeruginosa PAO1 growth/biofilm, A600, 12 h; higher = more signal

z-score, inactive:
CC(C)c1ccc(NN2C(C(O)c3ccc4c(c3)OCO4)C=CC3C(=O)N(c4ccccc4)C(=O)C32)cc1 (stereo not drawn) 1.08
CN1C(=O)[C@@]2(CCC(=O)OC(C)(C)C)N=C(c3ccc(OCCCO)cc3)O[C@H]2c2ccccc21 0.0279
COC(=O)[C@@]1(Cc2ccc(F)cc2)[C@@H]2C(=CC(=O)[C@H]2CC(=O)C(=O)N(C)C)CN1C(=O)c1ccccc1 0.784
O=C(CS)NCCCCCNC(=O)[C@H]1C[C@H]2C(=O)N3CCC[C@H]3C(=O)N2[C@H]1c1cccc(OCCO)c1 -0.667
C=CCOC(=O)[C@H]1[C@@H]2C(=O)O[C@@H](c3ccccc3)[C@@H](c3ccccc3)N2[C@@H](c2ccc(OCCOC(=O)[C@H]3C[C@H]4C(=O)N[C@@H](Cc5ccccc5)C(=O)N4[C@H]3c3ccc(O)cc3)cc2)[C@]12C(=O)Nc1ccccc12 2.64
COc1ccc([Si](C)(C)[C@@H]2[C@@H](CCO)O[C@]3(C(=O)N(Cc4ccc(NC(C)=O)cc4)c4ccccc43)[C@H]2C)cc1 -0.094
CCCCCN1CC=CC23O[C@@H]4C=CCOC(=O)[C@@H]4[C@H]2C(=O)N(CCCCCCO)[C@@H]3C1=O (stereo partly drawn) 0.454
COC(=O)C1(C)C=C2C(=C(c3ccccc3)C(=O)C2C)CN1 (stereo not drawn) 1.38
CC(C)N1CC=CC23O[C@@H]4C=CCCOC(=O)C4[C@H]2C(=O)N(CCCCCCO)[C@@H]3C1=O (stereo partly drawn) 0.109
COc1ccc([Si](C)(C)[C@H]2[C@H](CCO)O[C@@]3(C(=O)N(Cc4cccc(NC(=O)[C@H](C)O)c4)c4ccccc43)[C@@H]2C)cc1 1.19
COc1ccc(CCNC(=O)[C@@H]2c3ccccc3C(=O)N(c3ccc(C)cn3)[C@H]2c2ccc(CO)cc2)cc1 0.525
C=CCNC(=O)[C@H]1[C@@H]2C(=O)O[C@@H](c3ccccc3)[C@@H](c3ccccc3)N2[C@@H](c2ccc(O)cc2)[C@]12C(=O)N(C(=O)OCCOC)c1ccc(C#CC3=CCCCC3)cc12 0.858
[N-]=[N+]=NCc1ccccc1[C@@H]1OC(c2ccc(OCCCO)cc2)=N[C@]1(Cc1ccccc1)C(=O)N1CCOCC1 -0.208
CC(C)C[C@@H]1NC(=O)[C@H]2C[C@@H](C(=O)NCCCCCCN(C)C)[C@@H](c3cccc(OCCO)c3)N2C1=O -0.0059
C=C(/C(=C/C[C@@H](OC(=O)c1ccncc1)c1ccc(OCCO)cc1)c1cnc2ccccc2c1)C(C)C -0.235
CS(=O)(=O)CCOC(=O)C1=CC(CCCO)=CC(c2cccs2)N(Cc2cccc(OC(F)(F)F)c2)C=C1C(=O)OCCS(C)(=O)=O (stereo not drawn) 1.52
COCCCNC(=O)[C@]1(CCC(=O)OC(C)(C)C)N=C(c2ccc(OCCCO)cc2)O[C@@H]1c1ccccc1N=[N+]=[N-] 0.149
